Only a selection was taken, and hits are over-represented in it overall.
NS1 inh: influenza NS1 inhibition; Potency, µM (series often up to 46.1 µM), for inactives: at the top dose activity, positive = more growth; 270,000 compounds, 0.4% hits; calls by dose curve; further: actives are rising curves; nearly all actives have a fitted effect of over 50% in size
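OD600 was taken as the measure of yeast growth restored by compound in an NS1-expressing S. cerevisiae strain. Cells had been washed out of glucose medium and diluted 1:100 into galactose -URA medium, pH 6.0.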
Cruzain inh noDet: cruzain (T. cruzi) inhibition without detergent; 200,000 compounds, 2.3% hits; purified cruzain, Z-FR-AMC fluorescence, no detergent; Potency, µM, without a hit: max response, negative = inhibition, actives largely listed as inhibitors;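 further: plate controls were enzyme without inhibitor for no effect and buffer without enzyme for full effect; nearly all actives have a fitted effect of over 40% in size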
Target sequence (P25779 123-467 limits assumed): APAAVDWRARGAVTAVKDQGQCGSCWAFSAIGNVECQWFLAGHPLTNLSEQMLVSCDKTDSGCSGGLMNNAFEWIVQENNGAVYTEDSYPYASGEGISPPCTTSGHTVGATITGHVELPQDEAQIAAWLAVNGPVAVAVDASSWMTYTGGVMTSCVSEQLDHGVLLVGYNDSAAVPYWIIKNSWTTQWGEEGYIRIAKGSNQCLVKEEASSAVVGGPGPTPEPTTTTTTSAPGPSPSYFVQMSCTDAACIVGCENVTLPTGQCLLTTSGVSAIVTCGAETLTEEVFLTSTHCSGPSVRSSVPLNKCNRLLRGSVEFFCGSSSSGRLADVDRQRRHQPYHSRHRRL
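Detergent-free condition (0.00005% Triton X-100) in acetate buffer pH 5.5 with DTT. 1.5 nM enzyme and compound were pre-mixed 15 min, then 2 uM Z-FR-AMC substrate added; reaction progress from fluorescence change between first and third reads (60 s).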
Cruzain inh Det: cruzain (T. cruzi) inhibition with detergent; purified cruzain, Z-FR-AMC fluorescence, 0.01% Triton; Potency, µM, for inactives: max response, negative = inhibition, most hits filed as inhibitors; 200,000 compounds, 0.43% hits;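 further: plate controls were neutral wells for no effect and buffer without enzyme for full effect; nearly all actives have a fitted effect of over 40% in size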
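Cysteine protease activity tested under reducing, mildly acidic conditions (100 mM sodium acetate pH 5.5, 5 mM DTT) plus 0.01% Triton X-100. Cruzain 1.5 nM; substrate Z-FR-AMC 2 uM; 15 min compound preincubation at room temperature.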
Numbers without * were called inactive; ? = inconclusive; . = no result shown. Unless noted, the call rests on the fitted dose curve; in most records, active means well fitted curve in the direction sought with a large enough effect; inconclusive means small, poorly fitted or top-dose-only effect, or another doubt; inactive means no such curve, though single readings can be large; an effect the other way counts as inactive or inconclusive. Potency means the concentration at half of the fitted maximal effect.

SMILES	NS1 inh	Cruzain inh noDet	Cruzain inh Det
O=S(=O)(c1cccc(-c2csc(N/N=C/c3ccco3)n2)c1)N1CCOCC1	5%	.	.
Cc1ccc2nc(NC(=O)c3ccc(S(=O)(=O)N4CCC(C)CC4)cc3)sc2c1	.	-11%	3%
Cc1cc(C(=O)O)c(CSc2ncn[nH]2)o1	-5%	-7%	-2%
COc1ccc(/C=C2\SC(=O)N(CC(=O)Nc3cccc(C)c3)C2=O)cc1O	23%	.	.
COCCn1c(SCc2nc3ccccc3c(=O)[nH]2)nnc1-c1ccncc1	-7%	0%	2%
COc1ccc(OC(=O)c2nc(SCc3ccc(C)cc3)ncc2Cl)cc1	.	20µM*	-1%
Cc1ccc2c(c1)c(=O)c1c3n2CCN(C(=O)CCl)C3CC1 (stereo unspecified)	5%	-22%	16µM*
C[C@@H]1C[C@@H]2OC(=O)[C@]3(C)[C@H]2[C@@H](OC3(C)O)[C@]2(C)C(=O)C=C[C@H]12 (stereo partly specified)	2%	.	.
CCOC(=O)c1sc(NC(=O)c2ccncc2)c(C#N)c1C	-54%	-9%	-12%
Cn1c(CNC(=O)Cc2ccc3c(c2)OCO3)nnc1SCc1ccccc1	-2%	1%	4%
CC(NC(=O)OCc1ccccc1)C(=O)Oc1cc2oc(=O)cc(-c3ccccc3)c2cc1Cl (stereo unspecified)	-25%	?	22µM*
Cc1cccc(NC(=O)CN2C(=O)S/C(=C\C(=O)Nc3ccc(Cl)cc3)C2=O)c1	2%	13µM*	-1%
CCN1C(=O)/C(=C\c2cn(-c3ccccc3)nc2-c2cccnc2)SC1=S	1%	.	.
CCC(=O)Nc1sc2c(c1C(N)=O)CCC2	-19%	1%	-2%
CC(=O)c1c(C)[nH]c(C(=O)CSc2nnc(-c3ccccc3)n2Cc2ccc3c(c2)OCO3)c1C	3%	12%	3%
CCc1ccccc1NC(=O)Cn1c(=O)n(Cc2ccc3c(c2)OCO3)c(=O)c2ccc(C(=O)NC3CCCCC3)cc21	.	-9%	5%
COc1ccc(N(C(=O)CNC(=O)c2ccco2)C(C(=O)NC2CCCCC2)c2cccnc2)cc1 (stereo unspecified)	-4%	.	.
COc1ccc(CNC(=O)c2cc3cccc(OC)c3oc2=N)cc1	-7%	.	.
Cc1cc(C)c(NC(=O)C(C)Sc2nc3ccc(N4C(=O)c5ccccc5C4=O)cc3s2)c(C)c1 (stereo unspecified)	10%	6.3µM*	0%
COc1cccc(Cn2cccc(NC(=O)Nc3ccc(C#N)cc3)c2=O)c1	-7%	15%	4%
Cc1oc(-c2ccccc2Cl)nc1CS(=O)CC(=O)NCc1cccs1 (stereo unspecified)	-7%	3%	3%
COC(=O)c1cccc(C23CC4(C2)[C@H](CN(C)[C@@H]4c2ccccc2)C3c2ccc(C(F)(F)F)cc2)c1 (stereo partly specified)	7%	-6%	0%
CCN(CC)S(=O)(=O)c1cc(NC(=O)C(C)N2CCN(Cc3ccc4c(c3)OCO4)CC2)ccc1C (stereo unspecified)	-3%	8%	3%
CCc1ccc(NS(=O)(=O)c2ccc3[nH]cc(C(=O)NCCCOC(C)C)c(=O)c3c2)cc1	.	20µM*	-4%
CCOCCCNC(=S)NCCCNc1nc2cc3c(cc2cc1C#N)OCO3	3%	?	?
SMILES	NS1 inh	Cruzain inh noDet	Cruzain inh Det
O=C(Cc1ccccc1)NNC(=O)Nc1ccc(Cl)c(Cl)c1	-3%	-1%	0%
O=C(NC1=NCCS1)C12CC3CC(C1)CC(C(=O)NC1=NCCS1)(C3)C2	0%	-7%	5%
OCCC1CN(Cc2cc(F)ccc2F)CCN1CCCc1ccccc1 (stereo unspecified)	-4%	.	.
Cc1ccc(C)c(NC(=O)c2cc3c([nH]c4ccccc43)c(C)n2)c1	-11%	7.9µM*	8%
O=c1oc2c(CN3CCOCC3)c(O)c(Cl)cc2c2c1CCC2	-4%	?	25µM*
CCCCCCC(=O)N(O)C1CC(=O)N(c2ccc(Br)cc2)C1=O (stereo unspecified)	-66%	10µM*	2%
C/C(=N\Nc1ccc(Cl)cc1)c1ccccn1	-53%	-1%	-10%
CCc1ccc(CNC(=O)c2ccc3c(c2)c(C)c(C)n3Cc2ccccc2)cc1	.	32µM*	2%
Cc1nn(C(=O)CCC(=O)NCc2ccc(OC(C)C)cc2)c2ccccc12	-14%	.	.
COc1cc(OC)c2c(-c3cccc(-c4ccc(O)cc4)c3)cc(=O)oc2c1	.	?	0%
C=CCc1ccccc1OCCn1c(C2CC(=O)N(Cc3ccc(F)cc3)C2)nc2ccccc21 (stereo unspecified)	.	18%	-4%
C=C(C)C(=O)c1ccc(OC)cc1	.	6%	-1%
COc1ccc2c(c1)c(CC(=O)Nc1c(C)cccc1C)c(C)n2C(=O)c1ccc(Cl)cc1	.	-12%	1%
CCOc1cc(C2Nc3cccc4cccc(c34)N2)ccc1O	15%	16µM*	-2%

Assay outcomes deposited in PubChem by National Center for Advancing Translational Sciences (NCATS).
